Assay results from PubChem BioAssay.
Results with a measured potency or affinity are listed apart. Results filed as inconclusive are left out. Active and inactive are the calls of the source.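 How the source made its calls, unless noted: active means a fitted half-maximal concentration no higher than twice the top valid tested dose, with signal falling as cells die; inconclusive means flat curve between -70% and -30%, or poor fit; inactive means the rest, including signal rising instead of falling.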

Key:
[1] = Cryptococcus neoformans growth inhibition, dose response, Alamar Blue, cherry-picks (AID 686998;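 active means falling signal with fitted half-maximal potency no higher than twice the top valid tested dose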)
[2] = inducers of Cryptococcus neoformans cell lysis, dose response, AK release luminescence, cherry-picks (AID 687000;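 active means fitted dose curve reaches 40% lysis signal rise at or below the highest valid concentration tested for that sample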;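 further: luminescent detection of adenylate kinase leaking from lysed yeast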)
[3] = HepG2 cell cytotoxicity, dose response, cytotoxicity control, cherry-picks, set 2 (AID 687002;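 active means a dose-response fit showing signal loss, with half-maximal concentration no higher than twice the top tested dose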)
[4] = HeLa cell cytotoxicity, dose response, cytotoxicity control, ATP luminescence, cherry-pick samples (AID 687004)

Measured: outcome

C[C@@H]1CCCCO[C@H](CN(C)C(=O)c2ccccc2)[C@@H](C)CN([C@@H](C)CO)C(=O)c2cc(NC(=O)c3ccccc3)ccc2O1
inactive: all assays above

C[C@@H]1CN([C@@H](C)CO)C(=O)c2cc(/C=C/c3ccccc3)cnc2O[C@@H]1CN(C)S(C)(=O)=O
inactive: all assays above

Cc1ccc(C)c(NC(=O)C2(C)CCCN2C(=O)C(C)C)c1 (stereo not given)
inactive: all assays above

COc1ccc(CN(C)C[C@@H]2Oc3ccc(NC(=O)Nc4ccc(F)cc4)cc3CC(=O)N([C@H](C)CO)C[C@H]2C)cc1
inactive: all assays above

C[C@H]1CN([C@@H](C)CO)C(=O)Cc2cc(NS(=O)(=O)c3ccc(F)cc3)ccc2O[C@@H]1CN(C)S(=O)(=O)c1ccc(F)cc1
inactive: all assays above

C[C@@H]1CN([C@H](C)CO)C(=O)Cc2cc(NC(=O)Nc3cccc4ccccc34)ccc2O[C@@H]1CN(C)Cc1ccc(C(=O)O)cc1
inactive: all assays above

COCCNC(=O)C[C@@H]1C[C@@H]2c3cc(NC(=O)C4CCOCC4)ccc3O[C@@H]2[C@@H](CO)O1
inactive: all assays above

C[C@@H]1CCCCO[C@@H](CN(C)CC2CCCCC2)[C@@H](C)CN([C@@H](C)CO)C(=O)c2cc(NS(=O)(=O)c3ccccc3)ccc2O1
inactive: all assays above

NC(=O)CN(c1ccccc1)S(=O)(=O)c1ccc(F)cc1
inactive: all assays above

Cc1noc(C)c1S(=O)(=O)Nc1ccc2c(c1)C(=O)N([C@@H](C)CO)C[C@H](C)[C@@H](CN(C)Cc1ccc3c(c1)OCO3)OCCCC[C@@H](C)O2
inactive: all assays above
